Paper PMC8159961, “Exploring protein hotspots by optimized fragment pharmacophores” (Nature Communications, 2021)
Values without a mark were called inactive. How the calls were made is not given here.

What was measured:
Assay in all cases: primary screen, binary call; higher = more effect of the substance
[1] = biological target: Factor Xa (bovine, UniProt P00743); design: screenings were carried out in duplicate in one independent experiment; settings: 200 µM
Protocol: Protease inhibitory assays were performed in transparent microtiter plates in a final volume of 200 µL with the use of chromogenic substrates. The reaction rates in the absence and in the presence of the inhibitor were measured; screenings were carried out in duplicate in one independent experiment and Ki values were determined in triplicate in two independent experiments.

[2] = biological target: 5-HT6 receptor (human, UniProt P50406); design: hit call from the mean of at least two separate experiments; settings: 10 µM
Chain of 5-HT6 receptor (P50406 whole entry, looked up): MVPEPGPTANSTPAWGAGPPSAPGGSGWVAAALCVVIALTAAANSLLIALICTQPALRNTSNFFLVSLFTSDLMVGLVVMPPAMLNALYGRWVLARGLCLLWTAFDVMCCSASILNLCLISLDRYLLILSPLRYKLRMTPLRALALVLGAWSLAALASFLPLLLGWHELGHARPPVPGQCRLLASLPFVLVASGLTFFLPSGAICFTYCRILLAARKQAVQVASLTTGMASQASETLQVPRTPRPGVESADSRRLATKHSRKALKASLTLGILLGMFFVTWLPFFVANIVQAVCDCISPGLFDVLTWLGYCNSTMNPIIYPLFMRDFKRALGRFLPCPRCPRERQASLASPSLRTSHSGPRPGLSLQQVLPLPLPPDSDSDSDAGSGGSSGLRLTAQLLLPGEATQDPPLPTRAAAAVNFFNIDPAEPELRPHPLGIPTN

[3] = biological target: 5-HT7b receptor (human, UniProt P34969); design: hit call from the mean of at least two separate experiments; settings: 10 µM
Chain of 5-HT7b receptor (P34969 whole entry, looked up): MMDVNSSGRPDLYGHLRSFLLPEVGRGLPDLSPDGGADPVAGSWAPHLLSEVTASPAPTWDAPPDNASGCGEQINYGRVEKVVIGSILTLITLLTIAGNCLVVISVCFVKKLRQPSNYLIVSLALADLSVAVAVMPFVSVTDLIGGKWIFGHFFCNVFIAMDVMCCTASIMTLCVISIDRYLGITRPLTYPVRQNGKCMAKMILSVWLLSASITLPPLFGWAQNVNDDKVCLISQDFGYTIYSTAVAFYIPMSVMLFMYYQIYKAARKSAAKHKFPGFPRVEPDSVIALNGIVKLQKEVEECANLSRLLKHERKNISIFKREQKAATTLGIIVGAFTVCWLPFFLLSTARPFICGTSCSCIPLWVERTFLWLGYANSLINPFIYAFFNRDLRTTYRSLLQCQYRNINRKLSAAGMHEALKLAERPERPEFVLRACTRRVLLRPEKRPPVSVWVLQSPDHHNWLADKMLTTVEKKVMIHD

Chain of Factor Xa (P00743 41-180 limits assumed): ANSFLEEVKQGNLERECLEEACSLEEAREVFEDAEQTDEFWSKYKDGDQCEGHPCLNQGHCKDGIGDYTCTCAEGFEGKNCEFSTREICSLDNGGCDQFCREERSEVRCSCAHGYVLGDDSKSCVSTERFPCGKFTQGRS
Chain of Factor Xa (P00743 234-492 limits assumed): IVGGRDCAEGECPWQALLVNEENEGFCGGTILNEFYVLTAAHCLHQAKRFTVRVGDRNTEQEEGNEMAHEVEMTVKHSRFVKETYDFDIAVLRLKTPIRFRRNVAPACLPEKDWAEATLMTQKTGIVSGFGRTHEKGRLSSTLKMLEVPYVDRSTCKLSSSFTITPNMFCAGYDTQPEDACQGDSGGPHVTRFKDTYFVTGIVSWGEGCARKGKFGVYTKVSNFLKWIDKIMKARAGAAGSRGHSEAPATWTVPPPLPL

Structure (SMILES)	Factor Xa [1]	5-HT6 [2]	5-HT7 [3]
Oc1cnc(-c2ccccc2)nc1	0	0	0
CS(=O)(=O)Nc1ccc(C(=O)O)cc1	0	0	0
O=c1[nH]c2c(s1)CCC2	0	0	0
Nc1ccc(-c2ccccc2)cc1C(=O)O	0	0	0
Cc1nccn1Cc1cccc(C#N)c1	0	0	0
O=C(O)CC1CCC(=O)N1 (stereo not drawn)	0	0	0
CC(=O)c1sc(-c2ccc(O)cc2)nc1C	1 (active)	1 (active)	0
Oc1ccc(C2CCNCC2)cc1	0	0	0
N[C@H]1c2ccccc2C[C@H]1CO	0	0	0
c1cnc2c(c1)NCCC2	0	0	0
Cc1cc(N)no1	0	0	0
NC(=O)N1CCC(C(=O)O)CC1	0	0	0
O=C(c1ccccc1F)N1CCNCC1	1 (active)	0	0
O=C(O)c1cccc(Nc2ncccn2)c1	0	1 (active)	0
CC(=O)c1ccc2c(c1)CNCC2	0	0	0
CC(CN)N1CCc2sccc2C1 (stereo not drawn)	0	0	0
